Here are results for 63 molecules from PubChem BioAssay AID652115 (Broad Institute, 2013).

Several values for one entry are separate records, joined by “and”; a condition that tells them apart may be missing. Equal entries are not always repeated. Out of some 330,000 compounds screened, about 3,800 (1.2%) were called active. The sample holds actives, similar compounds and a random draw of the others, so the mix is not that of the screen. Values without a mark were called inactive. Cut-off read from the data, not from the text of the source: active = inhibition above about 15%; inconclusive = no clear call, values can overlap the other calls; inactive = below that.

Sequence of NAD-dependent protein deacylase sirtuin-5, mitochondrial (Homo sapiens) (Q9NXA8 whole entry, looked up): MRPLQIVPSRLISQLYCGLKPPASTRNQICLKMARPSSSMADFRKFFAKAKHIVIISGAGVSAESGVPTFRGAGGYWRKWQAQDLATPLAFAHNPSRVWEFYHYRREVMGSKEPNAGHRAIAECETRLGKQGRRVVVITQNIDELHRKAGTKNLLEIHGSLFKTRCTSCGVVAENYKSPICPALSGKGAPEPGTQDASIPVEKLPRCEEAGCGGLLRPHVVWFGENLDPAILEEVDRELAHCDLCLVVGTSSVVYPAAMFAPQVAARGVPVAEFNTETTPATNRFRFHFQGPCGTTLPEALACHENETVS

The test concerns the target NAD-dependent protein deacylase sirtuin-5, mitochondrial (Homo sapiens) (UniProt Q9NXA8). The test can be described thus: SIRT5 desuccinylase inhibitors, primary screen, biochemical, fluorescence imaging, single point, set 5 (AID 652115). As to conditions: Purified SirT5, succinyl-peptide AMC, trypsin-coupled fluorescence; at 15 µM; hits give high values.
The term inhibition denotes the drop in the measured response relative to a control, in per cent. For `COc1cccc(C#Cc2ccc3c(c2)[C@H]2[C@H](CCN2C(=O)CC2CC2)[C@H](CO)N3)c1`, the inhibition is 0.183%.

Regarding `O=C(N[C@H]1CC[C@H](CCn2cc(-c3ccccc3F)nn2)O[C@@H]1CO)c1ccc2c(c1)OCO2`, the inhibition was 1.25%.

Take `C[C@@H]1CN([C@@H](C)CO)C(=O)Cc2cc(NC(=O)CCCN(C)C)ccc2O[C@@H]1CN(C)Cc1ccc(-c2ccccc2)cc1`: the inhibition is -0.666%.

For the molecule `CO[C@@H]1CN(C)C(=O)c2cc(NS(=O)(=O)CC(F)(F)F)ccc2OC[C@H](C)N(Cc2ccccn2)C[C@@H]1C`, the inhibition is 2.12%.

Consider `CC(C)c1cn([C@H]2C[C@@H]3O[C@H](CO)CC[C@@H]3O[C@@H]2CCc2ccc(C#CC3CCCCC3)cc2)nn1`, for which the inhibition is -3.82%.

With `CC(C)NC(=O)Nc1ccc2c(c1)C(=O)N([C@H](C)CO)C[C@H](C)[C@@H](CN(C)Cc1ccc(C(F)(F)F)cc1)OCCCC[C@@H](C)O2`, the inhibition is 0.221% and 2.28%.

Consider `COc1ccccc1OCC(=O)OCc1cc(-c2ccco2)on1`, for which the inhibition is 18.8% (active).

Take `O=C(CN1CCOCC1)NCC[C@H]1CC[C@@H](NC(=O)Nc2ccc(Cl)cc2)[C@@H](CO)O1`: the inhibition was 2.34%.

With `COC(=O)c1ccc([C@@H](O)[C@H](C)C(=O)CC(=O)OC(C)(C)C)cc1`, the inhibition was 37.8% (active).

As to `C=CCC1=C/C(=C\c2c(N)n3nc(CC(=O)N4CCOCC4)sc3nc2=O)C=C(OC)C1=O`, the inhibition was 31.6% (active).

As for `COCC(=O)N1CC(=O)N2[C@H](CO)[C@@H](c3ccc(C#CC4CCCC4)cc3)[C@H]2C1`, the inhibition was 0.692%.

Regarding `Cc1noc(C)c1S(=O)(=O)N(C)C[C@@H]1Oc2ccc(NC(=O)C3CC3)cc2CC(=O)N([C@@H](C)CO)C[C@@H]1C`, the inhibition was 1.59%.

For `O=C(Nc1ccccc1F)N1C[C@@H]2[C@H](c3ccccc31)[C@@H](CO)N2C(=O)Nc1ccccc1`, the inhibition was -0.735%.

In the case of `COc1ccc(NC(=O)N(C)C[C@@H]2OCCCC[C@H](C)Oc3ccc(NS(=O)(=O)c4cccs4)cc3C(=O)N([C@@H](C)CO)C[C@@H]2C)cc1`, the inhibition was -0.093%.

For the molecule `Cc1ccc(C(=O)COC(=O)CCN2C(=O)C3C4CCC(C4)C3C2=O)cc1C` (stereo not drawn), the inhibition was -2.42%.

Turning to `C[C@@H]1CN([C@H](C)CO)C(=O)c2cccc(NC(=O)CCCCCC(=O)Nc3ccccc3N)c2O[C@H]1CN(C)Cc1ccc(Oc2ccccc2)cc1`, the inhibition is 28.2% (active).

On to `CN1c2ccc(-c3ccccc3F)cc2[C@H]2[C@H](CCN2C(=O)Cc2ccccn2)[C@H]1CO`, for which the inhibition is 2.91%.

On to `C[C@@H]1CN([C@@H](C)CO)S(=O)(=O)c2ccc(-c3cccc(F)c3)cc2O[C@@H]1CN(C)S(=O)(=O)c1ccccc1`, for which the inhibition is 12%.

For `O=C(NCCc1ccc(F)cc1)c1ccc2nccnc2c1`, the inhibition is 16% (active).

As to `COc1ccc(NC(=O)N[C@@H]2CC[C@H](CCn3cc(-c4ccc(OC)cc4)nn3)O[C@@H]2CO)cc1`, the inhibition is 31.3% (active).

Take `C[C@H](CO)N1C[C@H](C)[C@@H](CN(C)S(=O)(=O)c2ccc(F)cc2)Oc2cc(C3=CCCC3)ccc2S1(=O)=O`: the inhibition is -0.634%.

On to `O=C(Cc1ccncc1)N[C@@H]1CC[C@H](CCn2cc(-c3ccccc3F)nn2)O[C@H]1CO`, for which the inhibition was 1.05%.

In the case of `CCNC(=O)C[C@@H]1CC[C@@H]2[C@H](COc3ccc(NS(=O)(=O)c4ccccc4C)cc3C(=O)N2C)O1`, the inhibition was -4.85%.

`C[C@@H]1CN([C@@H](C)CO)S(=O)(=O)c2ccc(C#Cc3ccc(F)cc3)cc2O[C@@H]1CN(C)CC1CC1`: the inhibition was 15.1% (active).

Take `O=C(C1CCCCC1)N1CC2(C1)[C@H](c1ccccc1)[C@H](CO)N2CC1CCCC1`: the inhibition was 5.17%.

For `Cc1cccc(OC(=O)c2sc3ncn(C)c(=O)c3c2C)c1`, the inhibition was 6.38%.

Regarding `COc1cccc(/C=C2/SC(=S)N(CC(=O)NC3C=CS(=O)(=O)C3)C2=O)c1` (stereo not drawn), the inhibition is 7.07%.

Turning to `C[C@@H]1CN([C@@H](C)CO)C(=O)Cc2cc(NS(=O)(=O)c3cccs3)ccc2O[C@@H]1CN(C)C(=O)Nc1ccc(C(F)(F)F)cc1`, the inhibition was 3.48%.

Regarding `CO[C@@H]1CN(C)C(=O)c2cc(NC(=O)C3CCC3)ccc2OC[C@H](C)N(Cc2nccs2)C[C@H]1C`, the inhibition was -1.69%.

As for `CCOC(=O)c1ccc(Nc2cc3ccccc3c(=O)[nH]2)cc1`, the inhibition was -0.372%.

`C[C@@H]1CCCCO[C@@H](CN(C)Cc2ccc3c(c2)OCO3)[C@H](C)CN([C@@H](C)CO)C(=O)c2cc(NS(C)(=O)=O)ccc2O1`: the inhibition is -3.83%.

With `CCC(=O)N1[C@@H]2CN(C(=O)Nc3ccc(Cl)cc3)c3ccccc3[C@@H]2[C@@H]1CO`, the inhibition was -1.71%.

In the case of `COCC#Cc1cnc2c(c1)C(=O)N([C@H](C)CO)C[C@H](C)[C@H](CN(C)C(=O)CCN1CCCCC1)O2`, the inhibition was 9.41%.

In the case of `Cc1ccc(S(=O)(=O)NC[C@H]2CC[C@@H]3[C@@H](CN3Cc3ccccc3C(=O)O)O2)cc1`, the inhibition is -3.22%.

In the case of `CCOC(=O)c1c(-c2ccccc2)oc2ccc(OCC(N)=O)cc12`, the inhibition was 22.2% (active).

For `C[C@H]1CN([C@@H](C)CO)S(=O)(=O)c2ccc(C#CCN(C)C)cc2O[C@@H]1CN(C)Cc1ccc(F)cc1`, the inhibition is -1.1%.

In the case of `C[C@@H]1CN([C@@H](C)CO)C(=O)c2cc(/C=C/c3ccccc3)cnc2O[C@@H]1CN(C)C(=O)CN(C)C`, the inhibition is -20%.

For `O=C(Cc1cccnc1)N[C@H]1CC[C@H](CCn2cc(-c3ccccc3F)nn2)O[C@H]1CO`, the inhibition was -1.27%.

Take `CN(C)C(=O)c1ccc(-c2ccccc2[C@@H]2[C@@H](C#N)N(C(=O)C3CCCC3)[C@H]2CO)cc1`: the inhibition is -3.26%.

On to `C[C@@H]1CN([C@H](C)CO)S(=O)(=O)c2ccc(/C=C/c3ccccc3)cc2O[C@@H]1CN(C)Cc1ccccc1`, for which the inhibition is 23.2% (active).

Turning to `O=C(O)CCCN1C(=O)C2C3c4ccccc4C(c4ccccc43)[C@@H]2C1=O` (stereo partly drawn), the inhibition was -0.491%.

On to `Cc1occc1C(=O)NNC(=S)NCC(C)C`, for which the inhibition was 19.4% (active).

For `COc1ccc(C2NC(=O)N(C)C(C)=C2[N+](=O)[O-])cc1` (stereo not drawn), the inhibition is 2.48%.

Turning to `CC(C)(O)C#Cc1ccc(CNC[C@H]2O[C@@H](n3cnc4c(=O)[nH]c(N)nc43)[C@H](O)[C@@H]2O)s1`, the inhibition is -5.95%.

Consider `CC(C)NC(=O)Nc1ccc2c(c1)C(=O)N([C@@H](C)CO)C[C@H](C)[C@H](CN(C)S(=O)(=O)c1ccc(Cl)cc1)OCCCC[C@H](C)O2`, for which the inhibition was 4.57%.

As to `O=C(COC(=O)c1ccccc1)c1ccc2c(c1)OCCO2`, the inhibition is 0.878%.

Regarding `O=C(COC(=O)c1ccc(O)cc1O)NC(=O)c1ccccc1`, the inhibition is 0.616%.

Turning to `O=C(C[C@H]1CC[C@H]2[C@@H](COC[C@@H](O)CN2Cc2ccccc2)O1)N[C@@H]1CCN(Cc2ccccc2)C1`, the inhibition is -3.08%.

As to `O=C(C[C@@H]1CC[C@@H]2[C@H](COC[C@H](O)CN2Cc2cccc(F)c2)O1)NCc1ccncc1`, the inhibition is -0.883%.

`C[C@@H]1CN([C@H](C)CO)C(=O)c2cccc(NC(=O)Nc3ccccc3)c2O[C@@H]1CN(C)C(=O)NC1CCCCC1`: the inhibition is 3.35%.

As to `COCC#Cc1cnc2c(c1)C(=O)N([C@H](C)CO)C[C@H](C)[C@H](CN(C)C(=O)C1CCOCC1)O2`, the inhibition is 3.88%.

For the molecule `Cc1ccc(Cn2cc(CN3CC(N4CCN(C)CC4)CS3(=O)=O)nn2)cc1` (stereo not drawn), the inhibition was 3.71%.

With `CN(C(=O)CSc1nncc2ccccc12)C1CCCCC1`, the inhibition is 1.3%.

In the case of `COc1ccc(/C=C2\SC(=S)N(CC(=O)NNC(=O)c3ccncc3)C2=O)cc1`, the inhibition was 36.3% (active).

With `COCCNc1nc(NCc2ccc(NC(C)=O)cc2)c2sccc2n1`, the inhibition is 16.4% (active).

For the molecule `COc1ccccc1-c1cnc2c(c1)C(=O)N([C@@H](C)CO)C[C@@H](C)[C@H](CN(C)Cc1cccnc1)O2`, the inhibition is 0.854%.

As to `Cc1ccc(NC(=O)Cn2sc3ccccc3c2=O)cc1`, the inhibition is 19.6% (active).

As for `COc1cccc(-c2ccc3n(c2=O)C[C@@H]2[C@@H](CO)[C@H](C(=O)N4CCCCC4)N[C@H]32)c1`, the inhibition was -26.1%.

As for `CCN(c1ccccc1)S(=O)(=O)c1ccc(OCC(=O)N2CCCC2)cc1`, the inhibition was -0.147%.

`C[C@@H](O)C#Cc1ccc2c(c1)O[C@@H](CN(C)Cc1cccnc1)[C@@H](C)CN([C@@H](C)CO)S2(=O)=O`: the inhibition is -2.24%.

As for `COc1ccc2c3c([nH]c2c1)[C@H](CO)N(Cc1nccs1)CC31CCN(Cc2ccncc2)CC1`, the inhibition was 1.68%.

For `Oc1cccc2cc(-c3ccncc3)cnc12`, the inhibition is -0.877%.

In the case of `CC(=O)NCc1ccc(-c2csc(NC(=O)CCCc3nc4ccccc4c(=O)[nH]3)n2)cc1`, the inhibition is -2.85%.
